LMNA splice mod – qHTS Assay for Modulators of Lamin A Splicing; HeLa LMNA splicing GFP/RFP minigene ratio, 48 h; actives 0.01% (n = 200,000); Potency, µM (top dose mostly 46.1 µM), without a hit: top-dose ratio change, negative = inhibition, most hits filed as inhibitors; active = well fitted inhibition curve with a large enough effect in the signal ratio, with a control signal flat, not every such curve was filed as active; inconclusive = small, poorly fitted or top-dose-only effect, or effect the other way, or a change in a side signal; the % refers to the signal ratio
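S3 HeLa cells stably expressing lamin A-EGFP splicing minigene plus DsRed2, 600 cells/well, 48 h compound exposure at 37C. Laser-scanning cytometry; analysed as GFP (500-530 nm)/RFP (575-640 nm) total intensity ratio; 0.5% DMSO vehicle.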
HPGD block – qHTS Assay for Inhibitors of HPGD (15-Hydroxyprostaglandin Dehydrogenase); 15-hydroxyprostaglandin dehydrogenase [NAD(+)] (Homo sapiens), P15428; purified HPGD, NADH fluorescence kinetic, PGE2 substrate; Potency, µM, inactives show top-dose activity change, negative = inhibition, most hits filed as inhibitors; actives 4.3% (n = 150,000); AID 894, 2007; active = well fitted inhibition curve with a large enough effect, not every such curve was filed as active; inconclusive = small, poorly fitted or top-dose-only effect, or another doubt; inactive = no such curve, though single readings can be large or run the other way
Target sequence (P15428 whole entry, looked up): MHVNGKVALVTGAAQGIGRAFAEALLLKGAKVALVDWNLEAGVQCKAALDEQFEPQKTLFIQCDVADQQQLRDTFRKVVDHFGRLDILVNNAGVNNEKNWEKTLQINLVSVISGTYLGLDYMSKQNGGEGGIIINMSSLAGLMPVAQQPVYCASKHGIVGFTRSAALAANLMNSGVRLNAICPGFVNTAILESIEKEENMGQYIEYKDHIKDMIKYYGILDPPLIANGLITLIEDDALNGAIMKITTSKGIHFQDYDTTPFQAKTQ
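NADH formation kinetics: reaction with 30 uM PGE2 and 1 mM NAD+ (final), 20 nM enzyme, Tris-HCl pH 8 with Tween 20, after 15 min compound preincubation at room temperature. Fluorescence change, last versus first of five reads.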
ALDH1A1 inh – qHTS Assay for Inhibitors of Aldehyde Dehydrogenase 1 (ALDH1A1). Aldehyde dehydrogenase 1A1 (Homo sapiens), P00352. Purified ALDH1A1, NADH fluorescence, propionaldehyde substrate. Potency, µM (doses to about 75.3 µM), for inactives: top-dose activity, negative = inhibition, usual class: inhibitors. actives 7.3% (n = 220,000); active = well fitted inhibition curve with a large enough effect, not every such curve was filed as active; inconclusive = small, poorly fitted or top-dose-only effect, or another doubt; inactive = no such curve, though single readings can be large or run the other way;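 also: plate controls were no enzyme wells and a reference inhibitor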
Target sequence (P00352 whole entry, looked up): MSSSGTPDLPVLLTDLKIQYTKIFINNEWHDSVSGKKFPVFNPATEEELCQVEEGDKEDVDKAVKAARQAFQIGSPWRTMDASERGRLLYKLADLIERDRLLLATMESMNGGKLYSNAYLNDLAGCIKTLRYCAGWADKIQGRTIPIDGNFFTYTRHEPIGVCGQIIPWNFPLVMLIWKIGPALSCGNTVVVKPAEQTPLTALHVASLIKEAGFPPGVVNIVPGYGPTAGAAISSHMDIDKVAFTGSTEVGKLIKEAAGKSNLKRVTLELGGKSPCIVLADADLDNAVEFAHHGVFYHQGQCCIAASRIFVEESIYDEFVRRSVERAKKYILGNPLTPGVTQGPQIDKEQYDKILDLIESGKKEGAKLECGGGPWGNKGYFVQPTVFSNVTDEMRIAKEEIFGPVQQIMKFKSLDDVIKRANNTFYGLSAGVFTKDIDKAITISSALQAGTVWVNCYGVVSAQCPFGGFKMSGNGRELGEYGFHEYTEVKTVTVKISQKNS
KinaseGlo FLuc – Counterscreen for Luciferase (Kinase-Glo TM) Inhibition. Luciferin 4-monooxygenase (Photuris pensylvanica), Q27757. Kinase-Glo luciferase, ATP luminescence, 8 min. Potency, µM (top dose mostly 38.3 µM), for the others: top-dose activity change, negative = inhibition, hits mostly inhibitors. actives 0.28% (n = 200,000); also: nearly all actives have a fitted effect of over 60% in size
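Recombinant Kinase-Glo luciferase, 10 uM ATP (linear range), luciferin; imidazole pH 7.2 / KCl / MgCl2 / Tween / BSA buffer; 8 min RT; luminescence.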
IMPase Li cell – qHTS Assay for Identifying the Cell-Membrane Permeable IMPase Inhibitors: Potentiation with Lithium | AID 1457, 2008 | Potency, µM (doses to about 59.4 µM), without a hit: at the highest dose activity, negative = IMPase inhibition, actives largely listed as inhibitors | actives 0.35% (n = 210,000) | CHO-M1 cells, IP1 TR-FRET (IP-One), carbachol + lithium;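 also: IP1 builds up when IMPase is blocked and the TR-FRET signal falls; plate controls were basal vehicle for no effect and high inhibitor control for full effect; nearly all actives have a fitted effect of over 50% in size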
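Test compounds were applied to CHO-M1 cells previously cultured for 16–30 h at 2000 per well. A small lithium amount accompanied them; after 30 min at 37C, IP1 was quantified by TR-FRET.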
Numbers without * were called inactive; ! = a repeat was not active; [ ] = remark or other dose. Sampled rows, rich in hits. Any-hit rate of the full collection: about 9%. Unless noted, calls follow the shape of the dose curve; as a rule, active = well fitted curve in the direction sought with a large enough effect; inconclusive = small, poorly fitted or top-dose-only effect, or another doubt; inactive = no such curve, though single readings can be large; an effect the other way counts as inactive or inconclusive. Unless noted, % is scaled to controls: 0 for no effect and ±100 for the full control effect; potency is read from the fitted curve at half-maximal effect.

How did COc1ccc(C(=O)N/N=C/c2ccc(OC)c(OS(=O)(=O)c3ccccc3)c2)cc1 do in these assays?
LMNA splice mod: inconclusive; HPGD block: -13%; ALDH1A1 inh: 10µM*; KinaseGlo FLuc: -1%; IMPase Li cell: 5%

Results for C/C(=N\NC(=O)COc1ccc([N+](=O)[O-])cc1)C(C)(C)C ?
LMNA splice mod: 3%; HPGD block: -7%; ALDH1A1 inh: 20µM*; KinaseGlo FLuc: -3%; IMPase Li cell: 10%[38.3 µM]

What do the screens show for `CC(=O)NCCNc1nc(-c2cccc(NS(C)(=O)=O)c2)nc2ccccc12`?
LMNA splice mod: 4%; ALDH1A1 inh: 3%; IMPase Li cell: -1%

Results for O=c1c2c(nc3n1CCCCC3)-c1ccccc1CC21CCCC1 ?
LMNA splice mod: inconclusive; HPGD block: -14%; ALDH1A1 inh: 0.63µM*; KinaseGlo FLuc: 5%; IMPase Li cell: 29%

What do the screens show for `COc1ccccc1CN1CCCC2(CCN(C(=O)c3ccncc3)CC2)C1`?
HPGD block: -4%; ALDH1A1 inh: inconclusive; KinaseGlo FLuc: -3%; IMPase Li cell: 14%

How did O=S(=O)(Nc1cccc(-c2cn3ccsc3n2)c1)c1ccc(F)cc1 do in these assays?
LMNA splice mod: inconclusive; HPGD block: -14%; ALDH1A1 inh: -4%; KinaseGlo FLuc: 0%; IMPase Li cell: 15%[38.3 µM]

Results for COc1cc(C(=O)NCC(=O)N/N=C(C)\C=C\c2ccccc2)cc(OC)c1OC ?
ALDH1A1 inh: -13%; KinaseGlo FLuc: 11%; IMPase Li cell: -6%

Results for CN(C)CC/C=C1\c2ccccc2COc2ccccc21 ?
LMNA splice mod: inconclusive; HPGD block: -8%; ALDH1A1 inh: 18µM*!; KinaseGlo FLuc: -2%; IMPase Li cell: 28%

What do the screens show for `Cc1nc(-c2ccc(C(F)(F)F)cc2)sc1C(=O)NN`?
ALDH1A1 inh: 1.1µM*

Results for Cc1ccc2[nH]c(=O)c(CN(CC3CCCO3)C(=S)Nc3ccccc3)cc2c1 (stereo not drawn) ?
LMNA splice mod: -15%; HPGD block: -20%; ALDH1A1 inh: 14µM*; KinaseGlo FLuc: -1%; IMPase Li cell: 4%

How did O=C(CN1C(=O)C2C3C=CC(C3)C2C1=O)OCC(=O)c1ccccc1 (stereo not drawn) do in these assays?
LMNA splice mod: 2%; HPGD block: 25µM*; ALDH1A1 inh: 0%; KinaseGlo FLuc: -7%; IMPase Li cell: -8%

Results for CCN(CC)C(=O)CSc1nc2ncc(Br)cc2[nH]1 ?
LMNA splice mod: -1%; ALDH1A1 inh: inconclusive

Results for CN(Cc1cccnc1)C(=O)CC1C(=O)NCCN1Cc1ccc(-c2ccccc2)cc1 (stereo not drawn) ?
ALDH1A1 inh: 16µM*; KinaseGlo FLuc: -9%; IMPase Li cell: -7%

What do the screens show for `O=C(COC(=O)C1CC(O)CN1S(=O)(=O)c1ccc(Cl)cc1)c1ccccc1Cl` (stereo not drawn)?
LMNA splice mod: 0%; HPGD block: -2%; ALDH1A1 inh: 18µM*; KinaseGlo FLuc: -1%; IMPase Li cell: 7%

Results for COc1ccc2c(=O)c3c(=O)n(Cc4ccco4)c(-c4ccccc4)nc3oc2c1 ?
LMNA splice mod: 4%; HPGD block: -19%; ALDH1A1 inh: 22µM*; KinaseGlo FLuc: -1%; IMPase Li cell: 9%[38.3 µM]

Results for CCCCSCCCNC(=O)c1cc(-c2cccnc2)nc2ccc(S(=O)(=O)N3CCC(C)CC3)cc12 ?
LMNA splice mod: 7%[46 µM]

What do the screens show for `S=C(Nc1ccc(Nc2ccccc2)cc1)N1CCN(c2ncccn2)CC1`?
ALDH1A1 inh: 13µM*; KinaseGlo FLuc: 4%; IMPase Li cell: 5%

What do the screens show for `CCCCCCCCCCCCCCCCOCC(CO)OC(C)=O` (stereo not drawn)?
HPGD block: -7%; ALDH1A1 inh: -1%; KinaseGlo FLuc: 0%; IMPase Li cell: 43%

What do the screens show for `CN(Cc1ccccc1)c1ncc(C=O)s1`?
ALDH1A1 inh: 7.1µM*; KinaseGlo FLuc: 3%; IMPase Li cell: -6%

How did OCC(O)C(O)C(O)C(O)C(O)CO (stereo not drawn) do in these assays?
LMNA splice mod: -10%; HPGD block: -8%; ALDH1A1 inh: -7%; KinaseGlo FLuc: -5%; IMPase Li cell: -3%

How did COc1ccccc1CNC(=O)CN1C(=O)CCc2cc(S(=O)(=O)N3CCOCC3)ccc21 do in these assays?
LMNA splice mod: 2%[46 µM]

How did Cc1nn(C(C)(C)C)c(N)c1-c1ccccc1 do in these assays?
LMNA splice mod: 3%; HPGD block: 28µM*; ALDH1A1 inh: 11%; KinaseGlo FLuc: 1%; IMPase Li cell: -3%

Results for C/C(=N/NC(=O)c1ccncc1)c1ccccc1Cl ?
HPGD block: -5%; ALDH1A1 inh: 8%[13.5 µM]; KinaseGlo FLuc: -5%[7.66 µM]; IMPase Li cell: 2%

What do the screens show for `Cc1nn(Cc2ccccc2)c(N)c1-c1ccccc1`?
LMNA splice mod: -1%; HPGD block: -25%; ALDH1A1 inh: 2%; KinaseGlo FLuc: 0%; IMPase Li cell: 2%[38.3 µM]

Results for CCOC(=O)/C(C#N)=C1\CC2CCC1(C)C2(C)C (stereo not drawn) ?
LMNA splice mod: 25%[46 µM]; ALDH1A1 inh: 13µM*; KinaseGlo FLuc: 6%; IMPase Li cell: 14%

What do the screens show for `Cc1sc(-c2cccnc2)nc1OC(=O)C1CC1`?
LMNA splice mod: 1%[46 µM]; ALDH1A1 inh: inconclusive; KinaseGlo FLuc: -10%; IMPase Li cell: 5%

Results for C(=C\c1ccccc1)/CN1CCN(Cc2nc(Cc3ccccc3)no2)CC1 ?
LMNA splice mod: inconclusive; ALDH1A1 inh: 13µM*; KinaseGlo FLuc: 1%; IMPase Li cell: 28%

How did Cc1nnc(SCC(=O)Nc2cccc(S(=O)(=O)N(C)c3ccccc3)c2)s1 do in these assays?
LMNA splice mod: inconclusive; HPGD block: 0.022µM*; ALDH1A1 inh: -2%; KinaseGlo FLuc: 6%; IMPase Li cell: -11%

How did O=C(CSc1nnc(COc2ccccc2F)n1-c1ccccc1)NCc1ccco1 do in these assays?
LMNA splice mod: 0%; HPGD block: 20µM*; ALDH1A1 inh: -9%; KinaseGlo FLuc: -3%; IMPase Li cell: 31%[38.3 µM]

What do the screens show for `COc1cc2c(C=O)c3c4c(cc(OC)c(OC)c4c2cc1OC)CCN3C`?
HPGD block: -23%; ALDH1A1 inh: inconclusive; KinaseGlo FLuc: -1%; IMPase Li cell: 22%

How did CCOCCCNc1nc(C)nc2c1nnn2Cc1c(F)cccc1Cl do in these assays?
LMNA splice mod: 4%[46 µM]; ALDH1A1 inh: 8.9µM*; KinaseGlo FLuc: -2%; IMPase Li cell: -2%
